Screening data: PubChem BioAssay, University of Pittsburgh Molecular Library Screening Center
HIV RNase H inh-1 = blocks HIV-1 RNase H cleavage of RNA/DNA duplex. RT-RNase H RNA/DNA duplex cleavage, fluorescence. inhibition, % at 10 µM. 65,000 compounds, 1.9% hits. P04585; in the data active = inhibition above about 50%
HIV RNase H inh-2 = confirmation of HIV-1 reverse transcriptase RNase H inhibitors; shares compounds with HIV RNase H inh-1; Recombinant RT RNase H, fluorescent RNA/DNA duplex cleavage; inhibition, % at 10 µM; 1,000 compounds, 39% hits; in the data active = inhibition above about 48%; inconclusive = no clear call, values can overlap the other calls
Numbers without * were called inactive; u = inconclusive. This excerpt belongs to a sample that is enriched for hits.

SMILES	HIV RNase H inh-1	others
CN(C)CCCNC(CC(=O)Nc1ccc(Cl)cc1)C(=O)O (stereo unspecified)	-5.7
N#CC1=C(N)C(C#N)(C#N)[C@H](c2ccncc2)[C@H]2CN(C(=O)OCc3ccccc3)CC=C12	14.6
COc1ccc2[nH]c(=O)c(CN(Cc3ccc4c(c3)OCO4)C(C)=O)cc2c1	-15.6
COc1ccc(NC(=O)c2cc(-c3ccc(OC)c(OC)c3)on2)cc1OC	81.1*	HIV RNase H inh-2=32.1
CC(C)CC1(C)NC(=O)N(CCN2C(=O)c3ccccc3C2=O)C1=O (stereo unspecified)	-17.4
O=C(NCc1ccccc1)c1n[nH]nc1-c1ccccc1O	-3.5
CS(=O)(=O)N(CCc1ccccc1)CC(=O)NCc1cccnc1	-1.3
COc1ccccc1-n1nnnc1SCc1cc2c(cc1Br)OCO2	-75.4
CCN=C(NCC)SC1CC(=O)N(c2cccc(OCC)c2)C1=O (stereo unspecified)	1.1
COc1ccc(OC)c(C2CC(=O)N3CN(c4ccc(C)c(Cl)c4)CSC3=C2C#N)c1 (stereo unspecified)	-5.5
CCn1c(SCC(=O)NCc2ccc3c(c2)OCO3)nnc1-c1c[nH]c2ccccc12	3.4
O=C(CSc1nnc(-c2ccccn2)n1Cc1ccccc1)Nc1ccc2c(c1)OCO2	77.5*	HIV RNase H inh-2=6.5
Cc1sc2nc(C(C)Sc3nnc(C)n3-c3ccccc3)[nH]c(=O)c2c1C (stereo unspecified)	-9.1
Fc1ccccc1Cn1nnc2c(-n3ccnc3)ncnc21	-4.0
CCCCn1c(N)c(N(CCOC)C(=O)CSc2nc3ccc(C)cc3[nH]2)c(=O)[nH]c1=O	6.4
O/N=C(\c1ccc(Cl)cc1)c1cc2ccccc2o1	-30.9
C#CCNc1nc(CC)nc2c1nnn2Cc1ccccc1F	3.1
O=C(c1ncc[nH]1)c1ccccc1C(=O)N1CCOCC1	-0.7
N#Cc1nc(-c2ccc(OCc3ccc(Cl)cc3)cc2)oc1NCc1cccnc1	76.1*	HIV RNase H inh-2=64.8*
CCCc1nnc(NC(=O)Cn2c(=O)oc3ccccc32)s1	77.2*	HIV RNase H inh-2=-15.8
c1coc(-c2nc(-c3ccco3)c(-c3ccco3)nc2-c2ccco2)c1	85.5*	HIV RNase H inh-2=-0.8
O=C(Nc1ccc(F)cc1)c1cc(S(=O)(=O)N2CCCCC2)cs1	4.4
COc1cc(OC)cc(-c2nnc(SCC(=O)Nc3cc(C)on3)o2)c1	-1.5
Cc1ccc(C)c(N2CCN(c3cc(C)nc4nnnn34)CC2)c1	-20.2
CN1CCN(c2ccccc2NS(=O)(=O)c2ccc3c(c2)CCN3C(=O)C2CCC2)CC1	-3.8
SMILES	HIV RNase H inh-1	others
COc1ccc(OC)c(C2CC(=O)NC(SC)=C2C#N)c1 (stereo unspecified)	-38.4
O=C(NCC(=O)N(c1ccccc1)C(C(=O)NCC1CCCO1)c1ccccc1)c1ccco1 (stereo unspecified)	-7.1
CCCc1cc(=O)[nH]c(/N=C(/NC(=O)c2ccccc2)Nc2ccc3c(c2)OCCO3)n1	60.5*	HIV RNase H inh-2=48.5
Oc1ccccc1NCC(O)Cn1ccc2ccccc21 (stereo unspecified)	77.7*	HIV RNase H inh-2=28.7
COC(=O)C1=C(C)N=c2s/c(=C3\C(=O)Nc4ccccc43)c(=O)n2C1c1ccccc1 (stereo unspecified)	89.6*	HIV RNase H inh-2=70.4*
COCCNS(=O)(=O)c1ccc(SC)cc1	-7.6
COC(=O)c1c(-c2cccnc2)csc1NC(=O)c1cc(C)on1	85.8*	HIV RNase H inh-2=u
COc1cc(/C=C/C2=NC(=O)C(C)(C)O2)ccc1O	7.3
CCOC(=O)c1sc2nc(N3CCOCC3)c3c(c2c1N)CCCC3	-3.0
Cc1cc(-n2c(C)cc(C(=O)CSc3ccc4c(c3)OCCO4)c2C)no1	0.7
Cc1csc(OCc2ccc(C#N)cc2)n1	-9.8
COc1cc(OC)c(-c2nn3c(-c4ccco4)nnc3s2)cc1OC	-17.8
C1=CC2c3ccccc3NC(c3ccncc3)C2C1 (stereo unspecified)	2.8
N#Cc1cn(-c2ccccc2)nc1-c1ccccc1	-9.4
Cc1c(Br)cc(C(=O)OC2CCN(C)CC2)c(C)c1C	3.2
Cc1cc(C)n2nc3nc4c(cc3c2n1)CCCC4	-16.4
Cc1cc2ccccc2c(=O)n1CC(=O)N(C)c1ccc(F)cc1	-16.4
O=C(NCc1nc(-c2ccccc2)no1)c1ccc2c(c1)OCO2	5.9
O=C(c1cc2ccccc2oc1=O)N(Cc1ccc2c(c1)OCO2)Cc1ccco1	4.4
CC1CCCCC1NS(=O)(=O)c1ccc(S(=O)(=O)NCc2ccncc2)cc1 (stereo unspecified)	-3.3
Cc1ccc(-c2nnc3sc(-c4ccncc4)nn23)cc1	-41.8
COC(=O)c1nnn(-c2nonc2N)c1-c1cccs1	-6.2
O=C1CCc2cc(S(=O)(=O)N3CCC(C(=O)NC4CCCc5ccccc54)CC3)ccc2N1 (stereo unspecified)	-7.4
O=C(O)CCC(=O)N1CCc2cc(S(=O)(=O)N3CCC(Cc4ccccc4)CC3)ccc21	-13.9
COc1ccc(-c2nc(C#N)c(N3CCCCCC3)o2)cc1OC	-14.3
SMILES	HIV RNase H inh-1	others
Cc1cc(NC(=O)NC2CCCN2S(=O)(=O)c2ccc(Cl)cc2)no1 (stereo unspecified)	-3.3
CS(=O)(=O)N1CCCC(C(=O)NCc2ccc(F)cc2)C1 (stereo unspecified)	-14.7
COC(=O)CN1CCN(C(=O)c2ccc(F)cc2)c2ccccc2C1	-16.8
CCCc1nnc(NC(=O)CCN2C(=O)c3ccccc3C2=O)s1	-3.1
O=C1NCN(c2ccccc2)C12CCN(c1nnnn1-c1ccccc1)CC2	-17.1
CCOC(=O)N1CCC(NC(=O)c2cnc3n(c2=O)CCS3)CC1	5.1
Cc1cc(C(=O)CSc2n[nH]c(N)n2)c(C)n1-c1cc(F)ccc1F	-33.0
COc1cccc(C(=O)OCc2ccccc2C#N)c1O	-37.9
O=c1cc(NCc2ccco2)[nH]c(=O)n1-c1ccc(Br)cc1	-8.0
O=c1oc(-c2ccco2)nc2ccccc12	-0.9
Cc1cc(NC(=O)CSc2nnc3c4c(C)c(C)sc4ncn23)no1	-10.6
O=C(Nc1ccc(N2CCN(Cc3ccccc3)CC2)cc1)c1ncn[nH]1	1.6
COc1cccc(-c2nc(Cc3ccc(OC)c(OC)c3)no2)c1	-49.7
CCOCCCNC(=O)C1CCCCN1S(=O)(=O)c1ccc(F)cc1 (stereo unspecified)	-10.8
C1=Nc2c(Nc3ccccc3)ncnc2Oc2ccccc21	-14.0
CCOc1ccc(C2N(c3ccc(F)cc3)C(=O)C3CCCN32)cc1OC (stereo unspecified)	-9.5
Cn1cccc1-c1nc2ccc(NC(=O)c3cccs3)cc2[nH]1	0.2
CSc1nn(CCc2ccncc2)c(=S)s1	-27.1
Cc1ccc2cc3cc(C(=O)NCc4ccc5c(c4)OCO5)oc3nc2c1	33.4
CCOC(=O)c1c(NC(=O)c2csc(C)c2)sc(C(C)=O)c1C	-11.1
COc1ccc(Br)cc1C1CC(=O)N2CN(C)CSC2=C1C#N (stereo unspecified)	80.0*	HIV RNase H inh-2=64.4*
Nc1c(C(=O)NCc2ccco2)sc2nc(N3CCOCC3)c3c(c12)CCCC3	53.7*	HIV RNase H inh-2=3.3
CC1(C)CC(=O)C(C(c2ccco2)C2C(=O)CC(C)(C)CC2=O)C(=O)C1	69.4*	HIV RNase H inh-2=31.6
